PubChem BioAssay
Active and inactive are the calls of the source.

Test: basal MM1S mitochondrial membrane potential changes, profiling panel, cell-based, JC-1 fluorescence, 24 h, 100 nL compound (AID 1170)
Settings: higher = more signal
Further: test concentration not given here.

Row | Compound | z-score
1 | O=C1C2C=CC(C(O)C=Cc3ccc([N+](=O)[O-])cc3)N(Nc3ccccc3F)C2C(=O)N1c1ccccc1 (stereo not given) | -1.54
2 | C=C(CCCC)/C(=C/C[C@@H](OC(C)=O)c1ccccc1OCCO)c1cc(C(=O)OC)ccc1OC | 0.234
3 | O=C1C2C=CC(C(O)c3ccc(F)cc3)N(Nc3ccc([N+](=O)[O-])cc3)C2C(=O)N1c1ccccc1 (stereo not given) | -0.977
4 | CC(=O)NCCCC[C@@H]1NC(=O)[C@H]2C[C@@H](C(=O)O)[C@@H](c3ccc(O)cc3)N2C1=O | -1.55
5 | COc1ccc([Si](C)(C)[C@H]2[C@H](CCn3cc([C@H](O)c4ccccc4)nn3)O[C@@]3(C(=O)N(C)c4ccccc43)[C@@H]2C)cc1 | -0.396

Test: A549 lung cancer cell viability effects, profiling panel, resazurin fluorescence, 24 h, PK04 Diversity Set (AID 1171)
Settings: higher = more signal, called active from +8 up or from −8 down

Row | Compound | z-score
6 | [N-]=[N+]=Nc1ccccc1[C@H]1OC(c2ccc(OCCCO)cc2)=N[C@@]1(Cc1ccccc1)C(=O)N1CCOCC1 | -2.74 (inactive)
7 | CN1C(=O)C2C=CC(C(O)c3ccccc3)N(N3CCCCC3)C2C1=O (stereo not given) | -0.789 (inactive)
8 | C=CCC(OC(C)=O)[C@@H]1[C@@H](N(Cc2ccc(-c3ccccc3)cc2)C(=O)Cc2ccc(F)cc2)c2cc(OCCCO)ccc2N1C(=O)c1ccc2ccccc2c1 (stereo not given in full) | 0.799 (inactive)
9 | COc1cc(CO)cc(I)c1O[C@H]1C=C(C(=O)NCCO)C[C@@H](N(C(=O)c2cc3ccccc3oc2=O)C2CCCCCC2)[C@@H]1O | 0.0258 (inactive)
10 | CCCNC(=O)[C@@]1(Sc2ccc(C)cc2)CC(=O)N(Cc2ccccc2C(F)(F)F)[C@@H]1c1ccc(CO)cc1I | 0.821 (inactive)
11 | NC(=O)[C@@H]1[C@H]2C(=O)O[C@H](c3ccccc3)[C@H](c3ccccc3)N2[C@H](c2ccc(OCCO)cc2)[C@@]12C(=O)Nc1ccc(C#CC3=CCCCC3)cc12 | -1.01 (inactive)
12 | COCCCNC(=O)[C@@]1(Cc2ccccc2)N=C(c2ccc(OCCCO)cc2)O[C@H]1c1ccccc1CN=[N+]=[N-] | -0.484 (inactive)
13 | Cc1ccc(C2C3C(=O)CC4C(=O)N(c5ccccc5)C(=O)C4C3CN2S(=O)(=O)c2ccc(C)cc2)cc1 (stereo not given) | -0.821 (inactive)
14 | O=C(NC1CC1)[C@@H]1c2ccccc2C(=O)N(Cc2cc(F)cc(C(F)(F)F)c2)[C@H]1c1ccc(CO)cc1 | 1.36 (inactive)
15 | COc1cc2c(cc1O)C(c1cccs1)N(Cc1cccc(OC(F)(F)F)c1)CC2 (stereo not given) | -1.98 (inactive)
16 | CCOC(=O)C1=CC[C@@H](c2ccccc2)N(S(=O)(=O)c2ccc(C)cc2)[C@H]1c1ccc(CC)cc1 | 1.48 (inactive)
17 | CN1CCC(CCCO)=CC1c1cccs1 (stereo not given) | -0.0596 (inactive)
18 | CCCCCN1CC=CC23O[C@@H]4C=CCOC(=O)[C@@H]4[C@H]2C(=O)N(C(C)CO)[C@@H]3C1=O (stereo not given in full) | 0.0264 (inactive)
19 | Cc1ccc(S[C@]2(C(=O)NCC(C)C)CC(=O)N(Cc3cc(C(F)(F)F)cc(C(F)(F)F)c3)[C@@H]2c2ccc(CO)cc2)cc1 | -0.0187 (inactive)
20 | CC1CC/C=C\[C@H]2OC34C=CCN(Cn5nnc6ccccc65)C(=O)[C@H]3N(CCCCCO)C(=O)[C@@H]4C2C(=O)O1 (stereo not given in full) | 0.411 (inactive)
21 | COc1ccc([Si](C)(C)[C@@H]2[C@@H](CCO)O[C@]3(C(=O)N(Cc4cccc(N5CCOC5=O)c4)c4ccccc43)[C@H]2C)cc1 | -1.76 (inactive)
22 | CCCCN1CC=CC23O[C@@H]4C=CCCOC(=O)C4[C@H]2C(=O)N(CCCCCO)[C@@H]3C1=O (stereo not given in full) | -0.318 (inactive)
23 | COc1ccc(CCNC(=O)[C@@]2(C)c3ccccc3C(=O)N(c3ccc(C)cn3)[C@H]2c2ccc(CO)cc2)cc1 | 0.236 (inactive)

Row | Compound | z-score
24 | COC(=O)[C@@]1(Cc2ccc(OC)cc2)[C@H]2c3cc(C(=O)N4CCCC4)n(Cc4nc5ccccc5[nH]4)c3C[C@H]2CN1C(=O)c1ccccc1 | 0.161 (inactive)
25 | [N-]=[N+]=NCc1ccccc1[C@@H]1OC(c2ccc(OCCCO)cc2)=N[C@]1(CCS(=O)(=O)c1ccccc1)C(=O)N1CCOCC1 | 0.218 (inactive)
26 | CCOC(=O)C1=CC[C@H]2C(=O)N(c3ccccc3)C(=O)[C@@H]12 | 0.396 (inactive)
27 | COC(=O)[C@@]1(Cc2ccc(F)cc2)[C@H]2c3cc(C(=O)N(C)C)n(Cc4ccc(C)o4)c3C[C@H]2CN1C(=O)c1ccccc1 | 0.501 (inactive)
28 | OCCCC1=CC(C2CC2)N(Cc2cccc(OC(F)(F)F)c2)CC1 (stereo not given) | 1.83 (inactive)
29 | CCOc1cc(C(O)C2C=CC3C(=O)N(c4ccccc4)C(=O)C3N2Nc2ccc(C(C)C)cc2)ccc1O (stereo not given) | -0.866 (inactive)
30 | CO[C@H]1O[C@H](CO)[C@@H](OC(=O)Nc2ccccc2)[C@@H]2OC(=O)[C@@H](Cc3ccc4ccccc4c3)C/C=C/C[C@H](Cc3ccc4ccccc4c3)C(=O)O[C@@H]12 | -2.52 (inactive)
31 | CCOC(=O)C[C@H]1[C@H](OC(=O)c2ccc(C(=O)c3ccccc3)cc2)[C@@H](NC(=O)Cc2ccc(OC)cc2)c2cc(OCCCO)ccc2N1C(=O)c1ccc2ccccc2n1 | -0.383 (inactive)
32 | C=CC[C@]1(C(=O)N2CCOCC2)N=C(c2ccc(OCCCO)cc2)O[C@H]1c1ccccc1N=[N+]=[N-] | -0.441 (inactive)
33 | NC(=O)[C@@H]1[C@H]2C(=O)O[C@H](c3ccccc3)[C@H](c3ccccc3)N2[C@H](c2ccc(O)cc2)[C@@]12C(=O)Nc1ccc(C#CC3=CCCCC3)cc12 | -0.274 (inactive)
34 | COCCCNC(=O)[C@]1(Cc2ccccc2)N=C(c2ccc(OCCCO)cc2)O[C@@H]1c1ccccc1CN=[N+]=[N-] | -1.43 (inactive)
35 | CC(C)(C)OC(=O)CC[C@]1(C(N)=O)N=C(c2ccc(OCCCO)cc2)O[C@H]1c1ccccc1 | -0.164 (inactive)
36 | O=C1C2C=CC(C(O)C=Cc3ccc([N+](=O)[O-])cc3)N(Nc3ccccc3F)C2C(=O)N1c1ccccc1 (stereo not given) | 0.0067 (inactive)
37 | C=C(CCCC)/C(=C/C[C@@H](OC(C)=O)c1ccccc1OCCO)c1cc(C(=O)OC)ccc1OC | 0.873 (inactive)
38 | O=C1C2C=CC(C(O)c3ccc(F)cc3)N(Nc3ccc([N+](=O)[O-])cc3)C2C(=O)N1c1ccccc1 (stereo not given) | 0.68 (inactive)
39 | CC(=O)NCCCC[C@@H]1NC(=O)[C@H]2C[C@@H](C(=O)O)[C@@H](c3ccc(O)cc3)N2C1=O | 0.273 (inactive)
40 | COc1ccc([Si](C)(C)[C@H]2[C@H](CCn3cc([C@H](O)c4ccccc4)nn3)O[C@@]3(C(=O)N(C)c4ccccc43)[C@@H]2C)cc1 | 0.32 (inactive)
